How the values were obtained:
Assay type in all cases: functional
Plasmodium falciparum [1] = assay: GSK_TCMDC: Inhibition of Plasmodium falciparum 3D7 in whole red blood cells, using parasite LDH activity as an index of growth. Test compounds present at 2uM
Plasmodium falciparum [2] = assay: GSK_TCMDC: Inhibition of Plasmodium falciparum Dd2 in whole red blood cells, using parasite LDH activity as an index of growth. Test compounds present at 2uM
HepG2 = assay: GSK_TCMDC: Percent inhibition of human HepG2 cell line. Test compounds present at 10uM.

Structure (SMILES)	Inhibition (Plasmodium falciparum [1]) [%]	Inhibition (Plasmodium falciparum [2]) [%]	Inhibition (HepG2) [%]
COc1cc(Cc2cnc(N)nc2N)cc(CC(C)O)c1O (centres undefined)	93	2	0
Cc1ccc(S(=O)(=O)c2nc(S(=O)(=O)c3ccccc3)sc2NCC2CCCO2)cc1 (centres undefined)	88	17	4
CCOc1ccc2c(N/N=C/c3cccc([N+](=O)[O-])c3)cc(C)nc2c1	100	97	4
Br.CCCc1cccc(C)c1OCCCON1C(=N)N=C(N)NC1(C)C	95	96	57
CCn1c(-c2nonc2N)nc2c(Cl)ncc(O[C@H](CCN)c3ccccc3F)c21.Cl	96	88	15
O=C(Nc1cc(F)c(F)c(-c2cccnc2)c1)N1CCc2cc(Cl)c(Cl)cc21	94	9	0
O=C(CNc1ccc(Cl)c(S(=O)(=O)N2CCCC2)c1)Nc1ccc(Br)cc1F	99	97	18
Cc1ccc(Cl)cc1N1CCN(CCCNC(=O)C2CCN(c3nc4ccccc4[nH]3)CC2)CC1	88	0	41
CN1CCN(c2ccnc3ccc(NC(=O)Nc4cccc5c(C#N)cccc45)cc23)CC1	91	40	0
O=C(Nc1cccc(-c2cc3ccccc3[nH]2)c1)C1CCN(Cc2ccccc2O)CC1	95	25	34
O=C(/C=C/c1ccc(C(F)(F)F)cc1)NCCCCCN1CCN(C(=O)Nc2ccc(Cl)cc2)CC1	88	0	37
Cc1cc(C(=O)Nc2ccc3c(c2)CCN3C2CCN(Cc3csc4ccccc34)C2)no1 (centres undefined)	96	96	1
O=C1C2C(c3ccc(Cl)c(Cl)c3)N3CC(OCc4ccccc4)CC3(C(=O)O)C2C(=O)N1c1ccc(Br)cc1 (centres undefined)	100	86	14
Fc1ccc2[nH]c(-c3cccc(-c4cccc(CN5CCN(c6cnccn6)CC5)c4)c3)nc2c1.O=C(O)C(F)(F)F	93	35	17
CCc1cn2c3c(cc(C(=O)N[C@@H](Cc4cccc(Cl)c4)[C@H](O)CNC4CCOCC4)cc13)N(C)S(=O)(=O)CC2.O=CO	98	98	2
CN(C)CCOc1ccc(-c2cc(-c3ccc(Cl)c(O)c3)c(-c3ccnc(N)n3)o2)cc1	100	95	43
CCCCCCC(C)c1cc(OCCN(CC)CC)c2c(c1)OC(C)(C)C=C2c1ccncc1.Cl (centres undefined)	90	71	14
O=C(NCCc1ccccc1)c1cc(-c2cccnc2)cnc1NCC1CC1	93	35	3
CCc1ccc(-n2c(=O)c3cccnc3n2CC(=O)NC2CCCC2)cc1	98	27	0

Structure (SMILES)	Inhibition (Plasmodium falciparum [1]) [%]	Inhibition (Plasmodium falciparum [2]) [%]	Inhibition (HepG2) [%]
O=C1C(c2ccccc2)=C(Nc2cc(Cl)cc(Cl)c2)c2ccccc21	96	94	0
Cl.c1ccc2c(Nc3ccc(OCCOCCOc4ccc(Nc5c6ccccc6nc6ccccc56)cc4)cc3)c3ccccc3nc2c1	100	97	38
CCCCCNc1nc(Nc2ccccc2C)nc2ccccc12.Cl	100	30	5
CCCCN1Cc2c(n(CC(=O)Nc3ccccc3)c3cc(-c4ccccc4)nn3c2=O)C1=O	92	60	1
O=C(NCc1cccc(Br)c1)c1ccc(CNC2CCN(Cc3ccccc3)CC2)cc1.O=C(O)C(F)(F)F	100	49	3
OC(CNCc1ccccc1Oc1ccccc1)c1cccc(C(F)(F)F)c1 (centres undefined)	100	98	0
CN(C)CC(O)C(c1ccccc1)c1ccc(Cl)cc1.O=C(O)CCC(=O)O (centres undefined)	99	4	4
Br.CCCOC(=O)c1ccc(OCCCON2C(=N)N=C(N)NC2(C)C)cc1	95	97	61
Nc1cc(-c2ccc(-c3cccs3)s2)nc2ccccc12	100	50	32
CC1(C)N=C(N)N=C(N)N1OCCCCON1C(N)=NC(N)=NC1(C)C	97	95	54
COc1ccc2ccccc2c1CON1C(=N)N=C(N)NC1(C)C.Cl	94	5	25
CC(C)(C)OC(=O)NCCc1cccc(-c2c[nH]c3ncc(-c4cccc(NS(C)(=O)=O)c4)cc23)c1	97	71	16
O=C(c1cncc(-c2ccccc2)c1)N(Cc1cncn1Cc1ccccc1F)CC1CC1	100	0	0
COc1ccc(C(=O)Nc2ccc3nc(N4CCCCC4)cc(C)c3c2)cc1[N+](=O)[O-]	96	7	17
O=C(/C=C/c1ccc(Cl)c(Cl)c1)NCCCCCN1CCC(NS(=O)(=O)c2cc(Cl)cc(Cl)c2)CC1	83	5	7
CCCCN(CCCC)CCCN(CCCN(CCCC)CCCC)c1cc(C)nc(Nc2ccc(Br)cc2)n1.O=C(O)C(=O)O	99	98	51
O=C(Nc1cccc(C(F)(F)F)c1)c1ccc(S(=O)(=O)NC2CCN(CC3CCCCC3)C2)cc1.O=C(O)C(F)(F)F (centres undefined)	92	0	16
COCCCN=C(S)NN=C(C)c1ccccn1	100	99	55
Cc1cc(-c2cc(Cl)ccc2Cl)no1	96	97	36

Reference: ChEMBL document CHEMBL1157539, “Thousands of chemical starting points for antimalarial lead identification” (Nature, 2010)
